# High-throughput results from PubChem.
# An excerpt weighted towards active compounds, which were near 9.3% of everything screened.
# ELG1 genotox: qHTS screen for small molecules that induce genotoxicity in human embryonic kidney (HEK293T) cells expressing luciferase-tagged ELG1; HEK293T ELG1-luciferase reporter, luminescence, 16 h; Potency, µM (doses to about 46 µM), inactives show top-dose activity change, positive = activation, hits mostly activators; 330,000 compounds, 1.3% hits; AID 504466, 2011; further: % of control where 0% means no effect; nearly all actives have a fitted effect of over 60% in size
#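 16 hr compound incubation (37 °C, 5% CO2) of HEK293T cells carrying luciferase-tagged ELG1; luciferase then measured by ONE-Glo luminescence after 30 min at RT.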
# FLuc counter: qHTS profiling assay for firefly luciferase inhibitor/activator using purifed enzyme and Km concentrations of substrates (counterscreen for miR-21 project); Luciferin 4-monooxygenase (Photinus pyralis), P08659; purified FLuc, Km substrates, luminescence inhibition; Potency, µM (top dose mostly 57.5 µM), without a hit: at the top dose activity change, negative = inhibition, usual class: inhibitors; 360,000 compounds, 6.9% hits;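 further: plate controls were vehicle for no effect and reference inhibitor for full effect; nearly all actives have a fitted effect of over 55% in size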
# Target sequence (P08659 whole entry, looked up): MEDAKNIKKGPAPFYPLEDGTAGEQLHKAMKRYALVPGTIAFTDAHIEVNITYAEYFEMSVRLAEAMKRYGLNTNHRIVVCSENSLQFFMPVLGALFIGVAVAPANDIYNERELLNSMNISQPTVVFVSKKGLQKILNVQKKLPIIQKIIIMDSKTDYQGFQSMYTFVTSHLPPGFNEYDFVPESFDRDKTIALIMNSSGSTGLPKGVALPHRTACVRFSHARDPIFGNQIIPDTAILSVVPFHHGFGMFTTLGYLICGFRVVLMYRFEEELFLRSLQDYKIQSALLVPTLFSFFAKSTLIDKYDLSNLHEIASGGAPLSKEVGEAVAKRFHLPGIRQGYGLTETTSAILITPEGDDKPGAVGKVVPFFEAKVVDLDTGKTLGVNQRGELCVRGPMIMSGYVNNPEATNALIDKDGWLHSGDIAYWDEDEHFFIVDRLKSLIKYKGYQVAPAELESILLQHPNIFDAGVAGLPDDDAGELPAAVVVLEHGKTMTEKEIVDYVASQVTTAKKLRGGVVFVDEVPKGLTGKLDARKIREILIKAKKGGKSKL
#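 Purified P. pyralis luciferase (10nM final) with 10uM D-luciferin and 10uM ATP (Km levels) in 50mM Tris acetate pH 7.5, 10mM Mg acetate, 0.01% Tween-20, 0.05% BSA; qHTS 6-point titration, ~60 µM downward; luminescence read.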
# NPC1 prom act: qHTS Assay for NPC1 Promoter Activators; 320,000 compounds, 2.4% hits; Potency, µM (titrated, usually from 9.22 µM), inactives show top-dose activation, usual class: activators; Huh7 NPC1 promoter luciferase reporter, 24 h; further: % of control where 0% means no effect; nearly all actives have a fitted effect of over 60% in size
#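 Luminescence read-out of NPC1 promoter-driven luciferase in stably transfected Huh7 cells; compounds delivered in DMSO and left 24 h at 37C, 5% CO2, qHTS titration format.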
# Rab9 prom act: qHTS Assay for Rab9 Promoter Activators. Huh7 Rab9 promoter-luciferase reporter, luminescence, 24 h. Potency, µM (top dose mostly 9.22 µM), for the others: top-dose activation, negative = inhibition, actives largely listed as activators. 320,000 compounds, 2.8% hits; further: % of control where 0% means no effect; nearly all actives have a fitted effect of over 60% in size
#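 Promoter activation is measured as luciferase luminescence in Huh7 cells stably transfected with a Rab9 promoter–luciferase construct, following 24 h compound exposure at 37 °C and 10 min reagent incubation at ambient temperature.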
# ELG1 DNA repair: qHTS screen for small molecules that inhibit ELG1-dependent DNA repair in human embryonic kidney (HEK293T) cells expressing luciferase-tagged ELG1; HEK293T ELG1-luciferase reporter, luminescence, 16 h; DNA damage induced by 5-fluorouridine; AID 504467, 2011; Potency, µM (top dose mostly 46.1 µM), inactives show top-dose activity change, negative = inhibition, usual class: inhibitors; 330,000 compounds, 2.3% hits; further: on the % scale 0 is the no-effect control and ±100 the full control effect; nearly all actives have a fitted effect of over 55% in size
#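 Overnight (16 hr) co-exposure of 2,000 cells/well to 5-fluorouridine and compound at 37 °C preceded detection. Luciferase was quantified via ONE-Glo luminescence; loss of signal denotes inhibition.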
# SMN2 splice enh: qHTS Assay for Enhancers of SMN2 Splice Variant Expression; HEK293 SMN2-luciferase splicing reporter, luminescence, 30-36 h; Potency, µM (highest dose often 46.1 µM), without a hit: top-dose activity change, positive = activation, hits mostly activators; 210,000 compounds, 2.8% hits; AID 1458, 2008; further: % of control where 0% means no effect; nearly all actives have a fitted effect of over 55% in size
#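 HEK293 cells carry an SMN2 […]–luciferase reporter in which exon 7 inclusion puts luciferase in frame. Cells were plated 10-12 h before compound addition, then incubated 30-36 h at 37C. ONE-Glo luminescence was read; sodium butyrate at 4.5 mM final served as control.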
# * hit, by the source's call; ? = inconclusive; . = no result given; [ ] = dose if it differs, or a comment. The call rests on the fitted dose curve; in most records, active means well fitted curve in the direction sought with a large enough effect; inconclusive means small, poorly fitted or top-dose-only effect, or another doubt; inactive means no such curve, though single readings can be large; an effect the other way counts as inactive or inconclusive. Potency means the concentration at half of the fitted maximal effect.
SMILES,ELG1 genotox,FLuc counter,NPC1 prom act,Rab9 prom act,ELG1 DNA repair,SMN2 splice enh
O=C(c1cccc(NS(=O)(=O)c2cccc(C(F)(F)F)c2)c1)N1CCOCC1,-1%,-1%,-1%,-1%,13%,.
O=S(=O)(c1cccc(S(=O)(=O)N2CCCC2)c1)c1cccc(S(=O)(=O)N2CCCC2)c1,-10%,0%,1%,-10%,21µM*,-33%
Cc1ccc(NCc2ccco2)cc1C,2%,?,-4%,-2%,24%,.
c1ccc(-c2noc(-c3ccccc3-c3ccccc3)n2)cc1,0%,-14%,-2%,-5%,17%,-11%
Cc1ccc(CN2C(=O)CCC2C(=O)NC2CC2)cc1 (stereo unspecified),-2%,1%,0%,1%,9%,-2%
NC(=O)c1cccnc1Nc1ccccc1F,?,-14%,17%,15%,?,21%
COc1ccc(OC)c(-c2nn(-c3ccccc3)cc2C(=O)NCC(c2cccs2)N2CCOCC2)c1 (stereo unspecified),-1%,2%,-7%,1%,?,.
C/C(=N\Nc1ccccc1)c1cc2ccccc2oc1=O,12%,21µM*,10%,25%,?,.
Cc1ccc(OCC(=O)Nc2cccc(C)n2)c(C)c1,4.1µM*,4.3µM*,?,?,?,23%
O=C(OCc1cc([N+](=O)[O-])cc2c1OCOC2)c1ccc2ccccc2n1,7%,0%,-6%,6%,10%,6%
Cc1ccc(NC(=O)c2ccsc2)cc1NS(C)(=O)=O,2%,-3%,-5%,-3%,13%,.
Cc1cc(C)n(-c2nnc(SCC(=O)NC3CCCC3)c3ccccc23)n1,-8%,-11%,-3%,-4%,16µM*,-40%
Cc1ccc(-n2c(C)cc(/C=C3/SC(=O)N(CC(=O)N4CCOCC4)C3=O)c2C)nc1,?,1.5µM*,?,?,?,.
CCOc1ncccc1C(=O)Nc1ccc(C)c(S(=O)(=O)N2CCCCCC2)c1,-7%,0%,-2%,-6%,21µM*,.
O=C(Cc1ccccc1F)Nc1nc2ccccc2[nH]1,10%,-17%,11%,22%,?,18%
CCCC(c1nnnn1Cc1ccco1)N1CCN(C(=O)c2ccco2)CC1 (stereo unspecified),4%,3%,-2%,4%,3%,-11%
Cc1c(C(=O)N(CC(C)C)c2c(N)n(Cc3ccccc3)c(=O)[nH]c2=O)sc2nc3n(c(=O)c12)CCC3,0%,3%,-1%,-6%,0%,.
O=C(NC1CCCc2c1cnn2-c1ccc(F)cc1F)c1cnccn1 (stereo unspecified),-3%,3%,-10%,-9%,?,.
C/C(=N\NC(=O)COc1ccc(C(C)(C)C)cc1)c1ccc2c(c1)OCCO2,-1%,19µM*,-3%,-1%,21%,1%
CCCn1nc(C(=O)Nc2cccc(C(=O)OC)c2)c2ccccc2c1=O,-22%,-8%,1%,3%,23µM*,-15%
C=CC[C@H](CC(=O)N(CCO)Cc1ccccc1)C(=O)N[C@H](COC(=O)[C@H](CC=C)CC(=O)OC(C)(C)C)Cc1c[nH]c2ccccc12,-13%,.,.,.,21µM*,.
COc1ccc(S(=O)(=O)Cc2ccc(C(=O)N3CCN(c4cccc(C)c4)C(C)C3)o2)cc1 (stereo unspecified),-19%,3%,-20%,-8%,13µM*,-10%
Nc1ccc(-c2nc3cc(N)ccc3s2)cc1,2.9µM*,0.67µM*,0.5µM*,0.71µM*,?,.
CCOC(=O)C1CCN(C(=O)Cn2ncc3c4ccccc4n(C)c3c2=O)CC1,.,-11%,.,.,.,-5%
CCN1CCN(c2ncnc3c2sc2nc(N4CCOCC4)c4c(c23)CCC4)CC1,5%,-2%,-2%,-7%,-8%,18%
C=CCOC(=O)Cn1cnc2c(sc3nc(C)cc(C)c32)c1=O,?,11µM*,?,?,3%,.
Cc1ccsc1CN1CCc2nc(N3CCN(c4ccccc4F)CC3)ncc2C1,.,-3%,.,.,.,.
